Molecules are shown by their SMILES. The whole screen tested about 5,500 compounds, of which about 2,000 (36%) were called active. Roughly 18% stayed inconclusive and do not appear here. The list shows a part of the results. Values without a mark were called inactive. Rule as the data show it: active = normalized growth mostly below about 0.91 (no sharp cut-off); inconclusive = no clear call, values can overlap the other calls; inactive = mostly above about 0.92.

The values that follow come from PubChem BioAssay AID1159580 (chemical genetic matrix, 2015).

The nature of this assay: chemical genetic growth profiling, strain panel (AID 1159580).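 Also: tested at 20 µM; growth read once vehicle control cultures reached saturation at 30 °C; 1 = growth at the plate median or of vehicle wells; lower values mean less growth of the strain.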 The note with it: growth OD.
[1] abbreviates: S. cerevisiae deletion strains, locus YDR150W, strain NUM1, stronger effect = lower value.
Setting [2] is: S. cerevisiae deletion strains, locus YGR078C, strain PAC10, stronger effect = lower value.
The mark [3] stands for this setting: S. cerevisiae deletion strains, locus YJR075W, strain HOC1, stronger effect = lower value.
[4] abbreviates: S. cerevisiae deletion strains, locus YMR263W, strain SAP30, stronger effect = lower value.
[5] abbreviates: S. cerevisiae deletion strains, locus YNL153C, strain GIM3, stronger effect = lower value.
The mark [6] stands for this setting: S. cerevisiae deletion strains, locus YNL322C, strain KRE1, stronger effect = lower value.
Setting [7] is: S. cerevisiae deletion strains, locus YPL055C, strain LGE1, stronger effect = lower value.
Where [8] appears, read: S. cerevisiae deletion strains, locus YPL241C, strain CIN2, stronger effect = lower value.
[9] abbreviates: S. cerevisiae deletion strains, locus YAL040C, strain CLN3, stronger effect = lower value.
Setting [10] is: S. cerevisiae deletion strains, locus YCL061C, strain MRC1 (second series), stronger effect = lower value.
Where [11] appears, read: S. cerevisiae deletion strains, locus YDR363W, strain ESC2, stronger effect = lower value.
Where [12] appears, read: S. cerevisiae deletion strains, locus YER002W, strain NOP16, stronger effect = lower value.
Where [13] appears, read: S. cerevisiae deletion strains, locus YGR229C, strain SMI1, stronger effect = lower value.
Setting [14] is: S. cerevisiae deletion strains, locus YNL175C, strain NOP13, stronger effect = lower value.
Setting [15] is: S. cerevisiae deletion strains, locus YNL197C, strain WHI3, stronger effect = lower value.
Setting [16] is: S. cerevisiae deletion strains, locus YNL224C, strain SQS1, stronger effect = lower value.
[17] abbreviates: S. cerevisiae deletion strains, locus YOR083W, strain WHI5 (second series), stronger effect = lower value.

As for `Cc1ccc(CC(=O)O)cc1`, the normalized growth runs as follows: (S. cerevisiae deletion strains, locus YAL013W, strain DEP1, stronger effect = lower value) 0.973; (S. cerevisiae deletion strains, locus YBR229C, strain ROT2, stronger effect = lower value) 0.978; (S. cerevisiae deletion strains, locus YDL101C, strain DUN1, stronger effect = lower value) 0.938; under setting [1], 0.884; (S. cerevisiae deletion strains, locus YEL061C, strain CIN8, stronger effect = lower value) 1.02; under setting [2], 0.926 (active). In addition, the normalized growth (S. cerevisiae deletion strains, locus YHR030C, strain SLT2, stronger effect = lower value) is 1.04; the normalized growth (S. cerevisiae deletion strains, locus YHR087W, strain rtc3, stronger effect = lower value) was 0.947; the normalized growth (S. cerevisiae deletion strains, locus YJR043C, strain POL32, stronger effect = lower value) is 0.959; the normalized growth under setting [3] was 0.885 (active); the normalized growth (S. cerevisiae deletion strains, locus YKL190W, strain CNB1, stronger effect = lower value) is 1.01; the normalized growth (S. cerevisiae deletion strains, locus YLR039C, strain RIC1, stronger effect = lower value) is 1.01. The normalized growth was 0.972 (S. cerevisiae deletion strains, locus YLR058C, strain SHM2 (second series), stronger effect = lower value); 1.08 (S. cerevisiae deletion strains, locus YLR085C, strain ARP6, stronger effect = lower value); 0.998 (S. cerevisiae deletion strains, locus YLR262C, strain YPT6, stronger effect = lower value); 1.03 (S. cerevisiae deletion strains, locus YML094W, strain GIM5, stronger effect = lower value); 0.985 (S. cerevisiae deletion strains, locus YMR219W, strain ESC1, stronger effect = lower value); 0.938 under setting [4]. Also, the normalized growth under setting [5] was 0.964; the normalized growth (S. cerevisiae deletion strains, locus YNL298W, strain CLA4 (second series), stronger effect = lower value) is 1.06; the normalized growth under setting [6] is 0.981; the normalized growth (S. cerevisiae deletion strains, locus YNR030W, strain Alg12, stronger effect = lower value) was 1.03; the normalized growth (S. cerevisiae deletion strains, locus YOL006C, strain TOP1, stronger effect = lower value) is 1.06; the normalized growth under setting [7] was 0.906. The normalized growth by setting is: under setting [8], 1.02; (S. cerevisiae deletion strains, locus YPR135W, strain CTF4, stronger effect = lower value) 1.03; (S. cerevisiae strains, strain wild type, stronger effect = lower value) 1.02.

Regarding `O=C(O)Cc1c[nH]c2ccc(O)cc12`, the normalized growth was 0.988 under setting [9]; 1 under setting [10]; 1.01 under setting [1]; 1 under setting [11]; 0.974 under setting [12]; 0.979 under setting [2]. The normalized growth reads like this: under setting [13], 1.08; under setting [3], 1.01; under setting [4], 0.995; (S. cerevisiae deletion strains, locus YMR307W, strain GAS1, stronger effect = lower value) 1.01; under setting [5], 0.961; under setting [14], 0.982. Also, the normalized growth is 0.975 under setting [15], 1.01 under setting [16], 1 under setting [17] and 0.992 under setting [8].

On to `O=C(O)Cc1ccc(O)c(O)c1`, for which the normalized growth runs as follows: under setting [9], 1.05; under setting [10], 1; under setting [1], 1.01; under setting [11], 0.993; under setting [12], 0.996; under setting [2], 1.02. The normalized growth is 0.976 under setting [13]; 1.02 under setting [5]; 1.02 under setting [14]; 1.02 under setting [15]; 0.982 under setting [16]; 1 under setting [6]. For the same molecule, the normalized growth is, setting by setting: under setting [17], 0.996; under setting [7], 0.982.
